Rows were chosen to be rich in hits. Some 0.87% of all compounds tested hit in one or more screens of this group.
RECQ1 inh-1: RECQ1 (human) helicase inhibition. AID 2549. RECQ1 DNA unwinding, red fluorescence kinetic read. Potency, µM (top dose mostly 57.3 µM), most hits filed as inhibitors. 240,000 tested, 0.54% active. P46063; also: nearly all actives have a fitted effect of over 30% in size
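RECQ1T1 50 nM; forked duplex (20 bp + 30-nt ss tails) 200 nM, ATP 2 mM final; pH 8.0, 2 mM MgCl2, 2.5 ug/ml poly(dI-dC); 15 min compound preincubation; discontinuous kinetic read over 2 h at RT.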
BLM helicase inh: inhibitors of human Bloom syndrome helicase BLM; P54132; recombinant BLM DNA unwinding, fluorescence dequenching; Potency, µM (series often up to 56.1 µM), actives largely listed as inhibitors; 350,000 tested, 0.2% active; also: nearly all actives have a fitted effect of over 35% in size
KAT2A inh: inhibitors of human GCN5L2 histone acetyltransferase; AID 504327; 390,000 tested, 0.21% active; GCN5L2 HAT assay, ThioGlo1 CoA-SH fluorescence; Q92830; Potency, µM (titrated, usually from 58.9 µM), actives largely listed as inhibitors
Target sequence (Q92830 whole entry, looked up): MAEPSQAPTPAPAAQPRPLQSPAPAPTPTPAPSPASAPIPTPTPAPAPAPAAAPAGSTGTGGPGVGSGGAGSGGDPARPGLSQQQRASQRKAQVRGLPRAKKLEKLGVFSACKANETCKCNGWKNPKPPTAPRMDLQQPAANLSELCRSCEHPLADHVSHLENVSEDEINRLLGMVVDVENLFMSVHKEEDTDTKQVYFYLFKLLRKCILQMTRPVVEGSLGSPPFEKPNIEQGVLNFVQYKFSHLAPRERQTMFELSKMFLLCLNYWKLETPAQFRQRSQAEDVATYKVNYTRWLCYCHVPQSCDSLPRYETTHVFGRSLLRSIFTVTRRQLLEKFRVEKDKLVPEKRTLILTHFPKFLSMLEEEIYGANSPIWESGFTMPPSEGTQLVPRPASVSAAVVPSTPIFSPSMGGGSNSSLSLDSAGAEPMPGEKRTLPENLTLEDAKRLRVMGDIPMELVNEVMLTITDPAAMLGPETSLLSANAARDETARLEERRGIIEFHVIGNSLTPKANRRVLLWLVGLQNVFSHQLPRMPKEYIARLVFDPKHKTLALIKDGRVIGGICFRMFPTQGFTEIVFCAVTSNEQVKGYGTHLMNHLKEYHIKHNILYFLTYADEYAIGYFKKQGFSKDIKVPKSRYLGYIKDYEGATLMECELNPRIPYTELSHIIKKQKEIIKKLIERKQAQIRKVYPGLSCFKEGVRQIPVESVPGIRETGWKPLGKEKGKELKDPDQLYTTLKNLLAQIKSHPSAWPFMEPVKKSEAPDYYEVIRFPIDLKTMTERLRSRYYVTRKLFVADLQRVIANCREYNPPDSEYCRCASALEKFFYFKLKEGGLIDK
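Compounds, pin-transferred from DMSO stocks, meet 20nM GCN5L2 for 15 min before the reaction begins with H3(1-25) peptide (75uM) and acetyl-CoA (70uM). Thiol-reactive ThioGlo1 reports CoA release over 20 min at room temperature.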
TDP1 inh: TDP1 (human) enzyme inhibition; recombinant TDP1, AlphaScreen DNA substrate cleavage; 350,000 tested, 0.28% active; AID 485290; Potency, µM (doses to about 130 µM), usual class: inhibitors; Q9NUW8; also: nearly all actives have a fitted effect of over 40% in size
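Tdp1 1 nM final; 15 min RT w/ cpd; substrate 15 nM, 5 min; beads 10 ug/ml, 10 min; AlphaScreen read. Neg ctrl: no enzyme.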
APEX1 inh: blocks human APE1 abasic DNA cleavage; P27695; recombinant APE1, TAMRA/BHQ-2 abasic DNA cleavage fluorescence; Potency, µM (top dose mostly 65.8 µM), usual class: inhibitors; 350,000 tested, 0.35% active; AID 2517; also: nearly all actives have a fitted effect of over 55% in size
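0.75 nM APE1 + cpd, 15 min RT; start w/ 50 nM TAMRA/BHQ-2 THF-abasic dsDNA; kinetic fluor 525/598 nm ×3 reads @60 s; Δ(read3−read1); normalized to DMSO and NSC13755 control wells.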
RECQ1 inh conf: confirmation of human RECQ1 helicase inhibitors; shares compounds with RECQ1 inh-1; RECQ1 helicase DNA unwinding, fluorescence; Potency, µM (highest dose often 229 µM), actives largely listed as inhibitors; 610 tested, 28% active; AID 2708; also: nearly all actives have a fitted effect of over 45% in size
RECQ1 ADP FP: counter-screen for RECQ1 inhibitors: ADP displacement | shares compounds with RECQ1 inh-1 | ADP fluorescence polarization displacement counterscreen | Potency, µM (highest dose often 228 µM), usual class: inhibitors | 530 tested, 27% active | AID 2711; also: nearly all actives have a fitted effect of over 45% in size
RECQ1 inh-2: blocks human RECQ1 DNA unwinding | 1,100 tested, 15% active | Potency, µM (doses to about 119 µM), hits mostly inhibitors | recombinant RECQ1 DNA unwinding, red fluorescence | shares compounds with RECQ1 inh-1; also: nearly all actives have a fitted effect of over 50% in size
Numbers stand for hits; 0 = inactive; ? = inconclusive; - = no result shown; [ ] = remark or other dose. Calls follow the shape of the dose curve; as a rule, active = well fitted curve in the direction sought with a large enough effect; inconclusive = small, poorly fitted or top-dose-only effect, or another doubt; inactive = no such curve, though single readings can be large; an effect the other way counts as inactive or inconclusive.

SMILES | RECQ1 inh-1 | BLM helicase inh | KAT2A inh | TDP1 inh | APEX1 inh | RECQ1 inh-2 | others
COc1ccc(C)cc1NC(=O)C(=O)NCCc1sc(-c2ccc(Cl)cc2)nc1C | - | 0 | 0 | 0 | - | -
CN(C)c1ccc(CNC(=O)[C@@]2(C)C=C[C@@H](Cc3ccccc3)N2C)cc1 | 0 | 0 | - | 0 | 0 | -
CCN(CC)S(=O)(=O)c1ccc(C(=O)NC(=S)N(CCC#N)Cc2cccnc2)cc1 | 0 | 0 | 0 | 0 | 0 | - | RECQ1 inh conf=0;RECQ1 ADP FP=0
CCCCCCOC1(c2ccccc2)OC(=O)c2ccccc21 (configuration not stated) | 40µM | 0 | 0 | - | 0 | 0
O=C1OC2(c3ccc(O)cc3Oc3cc(O)ccc32)c2ccccc21 | 32µM | 35µM | ? | 0 | 28µM | 79µM
Cc1ccc(NS(=O)(=O)c2cc3c(cc2C)NC(=O)CO3)cc1C | - | - | - | 0 | - | -
COc1ccc(-c2nc3c(c(SCC(=O)Nc4ccccc4OC)n2)Cc2cccc(C)c2O3)cc1 | - | 0 | 0 | 0 | - | -
CC(=O)Oc1ccc2ccccc2c1C(NC(=O)Cc1ccccc1)c1ccc(Cl)cc1 (configuration not stated) | ? | 0 | ? | 0 | 0 | 0
CCN1C(=O)c2cccc3c(Cl)ccc(c23)C1=O | 0 | 0 | 0 | 0 | 0 | -
COc1ccc(Cc2nc3ccccc3n2CC(=O)N/N=C/c2ccc(O)cc2)cc1OC | 0 | 0 | 0 | 0 | 0 | -
COc1ccc(CNCC(O)(c2ccc(Cl)cc2)c2ccc(Cl)cc2)cc1OC | 14.1µM | 0 | 0 | 0 | 0 | - | RECQ1 inh conf=?;RECQ1 ADP FP=22.4µM
COc1cccc(C(=O)Nc2cccc(C(=O)NC3=NN(c4c(Cl)cc(Cl)cc4Cl)C(=O)C3)c2)c1 | 31.6µM | 0 | ? | 0 | 0 | ?
CC(c1ncncc1F)[C@](O)(Cn1cncn1)c1ccc(F)cc1F (some centres not stated) | - | 0 | 0 | 0 | - | -
CCn1c(=O)n(-c2ccc(F)c(Cl)c2)c(=O)c2c3c(sc21)CN(C(C)=O)CC3 | - | 0 | 0 | 0 | - | -
Cc1ccc(C)n1-c1ccc(N2CCOCC2)nc1 | ? | 0 | 0 | 0 | 0 | 0
CCN(CC)C(=O)c1nn(-c2ccc(OC)cc2)c(=O)c2c(N)scc12 | - | - | - | 0 | - | -
COc1ccc2cnoc(=O)c2c1OC | 0 | 0 | - | 0 | 0 | -
CCc1ccc(NC(=O)COC(=O)c2ccc(Cl)c(S(=O)(=O)N3CCCCCC3)c2)cc1 | ? | 0 | 0 | 0 | 0 | ?
N#Cc1nc(Nc2ccc(C(F)(F)F)cc2)nc(NC2CCCC2)n1 | - | - | - | 0 | - | -
CC(=O)C1=C(C)OC2(O)c3ccccc3C(=O)C12O (configuration not stated) | ? | 0 | 0 | 0 | ? | 0
CNc1ccc(Br)cc(C(=O)/C=C/c2cccc(OC)c2)c1=O | 28µM | 0 | 0 | 0 | ? | ?
CN(C)S(=O)(=O)c1cccc(C(=O)NC(=S)N(CCC#N)Cc2cccnc2)c1 | 0 | 0 | 0 | 0 | 0 | -
O=C(O)c1c2c(nc3ccc(Cl)cc13)CCC2 | 28µM | 0 | 0 | - | ? | 0
O=C(O)CCCC(=O)N1CCc2cc(S(=O)(=O)N3CCc4ccccc43)ccc21 | 0 | 0 | 0 | 0 | 0 | - | RECQ1 inh conf=0;RECQ1 ADP FP=0
O=C1c2ccccc2C(=O)N1c1ccc2ccccc2n1 | - | - | - | 0 | - | -
CC(=O)c1ccc(S(=O)(=O)Nc2ccc(-c3ccc4nnc(C)n4n3)cc2)cc1 | ? | 0 | 0 | 0 | ? | ?
COC(=O)C/C=C1\c2ccccc2C(OC)C1C (configuration not stated) | 0[11.5 µM] | 0[12.4 µM] | - | 0[21 µM] | 0[12.4 µM] | -
